This passage reports z-score results from PubChem BioAssay.

Activity calls are given as the source filed them.

Assay [1] is described as follows: compound effects on lung adenocarcinoma cell viability – A549, calcein-AM fluorescence, 48 h, basal, profiling panel (AID 1162). The conditions noted are these: higher = more signal.
A short description of assay [2]: compound effects on differentiated 3T3-L1 adipocyte viability – cell-based, 3T3-L1 adipocytes, calcein-AM fluorescence, 48 h, basal, profiling panel (AID 1163). The settings on record: 3T3-L1 adipocytes viability, higher = more signal.
A short description of assay [3]: compound effects on hepatocellular carcinoma cell viability – HepG2, calcein-AM fluorescence, 48 h, basal, profiling panel (AID 1164). The conditions noted are these: higher = more signal.
A short description of assay [4]: compound effects on multiple myeloma cell viability – MM1S, calcein-AM fluorescence, 48 h, basal, profiling panel (AID 1165). The conditions noted are these: higher = more signal.
Assay [5] can be described thus: calcein-AM signal in unstimulated myeloma cells – cell-based, calcein-AM fluorescence, 48 h, PK04 Diversity Set, profiling panel (AID 1166).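 Also: cells grown under basal conditions without added stimulus.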 The conditions noted are these: RPMI8226 myeloma viability, higher = more signal.
Assay [6] can be described thus: JC-1 mitochondrial signal, unstimulated HepG2 cells – cell-based, JC-1 fluorescence, 24 h, 100 nL compound, profiling panel (AID 1167). The settings on record: HepG2 mitochondrial potential, higher = more signal.
A short description of assay [7]: JC-1 mitochondrial signal, unstimulated adipocytes – cell-based, JC-1 fluorescence, 3T3-L1 adipocytes, 24 h, 100 nL compound, profiling panel (AID 1168). The conditions noted are these: JC-1 mitochondrial fluorescence, higher = more signal, called active from +8 up or from −8 down.
Assay [8] in a line: JC-1 mitochondrial signal, unstimulated myeloma cells – cell-based, JC-1 fluorescence, RPMI8226, 24 h, 100 nL compound, profiling panel (AID 1169). The conditions noted are these: JC-1 mitochondrial potential fluorescence, higher = more signal.
The nature of assay [9]: JC-1 mitochondrial signal, unstimulated MM1S myeloma – cell-based, JC-1 fluorescence, 24 h, 100 nL compound, profiling panel (AID 1170). The settings on record: MM1S mitochondrial potential, higher = more signal.
Assay [10] in a line: resazurin metabolic signal in A549 cells – cell-based, resazurin fluorescence, 24 h, PK04 Diversity Set, profiling panel (AID 1171). The conditions noted are these: A549 viability, higher = more signal, called active from +8 up or from −8 down. In general terms: The colour change of resazurin is a common sign of viable cells or microbes.
Also: test concentration not given here.

Consider `CCOC(=O)C1=CC[C@@H](c2cccc(Cl)c2)N(S(=O)(=O)c2ccc(C)cc2)C1`, for which the z-score was -0.236 in assay [1]; 0.472 in assay [2]; 0.46 in [3]; -1.14 in assay [4]; -0.789 in [5]; 0.584 in [6]. For the same compound, the z-score in assay [7] is 1.34 (inactive); in assay [8] it was -0.043; in [9], -0.51; in [10], -0.617 (inactive).

With `CCCCCCc1nc(-c2cc(C)c(OC)c(C)c2)c(C)c2c1[Si](C(C)C)(C(C)C)OC2`, the z-score in assay [1] was -0.499; in assay [2], 1.66; in assay [3] it was -0.289; in assay [4], -2.84; in assay [5] it was -1.44; in assay [6], 0.797. The z-score was 0.354 (inactive) in assay [7], -0.18 in [8], -1.6 in [9] and 0.197 (inactive) in assay [10].

In the case of `COC(=O)[C@@]1(Cc2ccc(OC)cc2)[C@H]2c3cc(C(=O)N4CCCC4)n(Cc4cccc5ccccc45)c3C[C@H]2CN1C(=O)c1ccccc1`, the z-score in [1] is -0.249; in assay [2], -0.305; in [3], 1.39; in assay [4] it was -0.47; in assay [5], -0.718; in assay [6], 2.15. Also, the z-score in assay [7] is -0.198 (inactive); in assay [8], -0.427; in assay [9], -1.26; in assay [10] it was -0.506 (inactive).

For the compound `COCCOC(=O)N1C(=O)[C@@]2(c3cc(C#Cc4ccc(OC)cc4)ccc31)[C@H](c1ccc(O)cc1)N1[C@H](c3ccccc3)[C@H](c3ccccc3)OC(=O)[C@H]1[C@@H]2C(=O)N1CCCCCCC1`, the z-score in assay [1] is 0.403; in assay [2], 0.703; in [3], -0.261; in assay [4], -1.08; in [5], -1.29; in [6], -0.902. Besides, the z-score in assay [7] was 1.18 (inactive); in assay [8], -0.464; in [9], -0.414; in [10] it was -0.0155 (inactive).

For the compound `C=CC1c2cc(O)c(OC)cc2CCN1Cc1cc2c(cc1Br)OCO2` (stereo not given), the z-score in assay [1] was -3.63; in [2] it was 1.28; in assay [3], -4.07; in assay [4] it was -3.17; in assay [5] it was -4.57; in assay [6] it was -2.98. Further, the z-score in assay [7] was -0.196 (inactive); in [8] it was -0.743; in assay [9], -0.348; in [10] it was -1.67 (inactive).

Turning to `COCC1=C2[C@@H](CCc3ccccc3)OB(O)C[C@@H]2[C@@H]2C(=O)C=CC(=O)[C@@H]2C1`, the z-score in [1] was 0.144; in assay [2], -0.147; in assay [3], -0.165; in assay [4], -3.4; in [5] it was -3.63; in [6], -3.14. The z-score was -2.12 (inactive) in [7], -0.654 in assay [8], -2.55 in assay [9] and -0.648 (inactive) in assay [10].

Consider `C[C@H]1NC(=O)[C@@]23C(=O)N[C@@H](Cc4ccccc4)C2[C@H](C)[C@@]2(C)O[C@H]2C3/C=C/C/C=C\CNC(=O)[C@H](Cc2ccccc2)NC1=O` (stereo not given in full), for which the z-score in [1] is -0.518; in assay [2], 0.76; in [3] it was -0.607; in [4], 0.401; in assay [5] it was -0.45; in assay [6], 0.88. In addition, the z-score is -0.588 (inactive) in assay [7], 0.331 in [8], 1.02 in assay [9] and 0.0548 (inactive) in assay [10].

In the case of `COc1ccc(-c2nc(-c3ccccc3)c3c(c2C)CO[Si]3(C(C)C)C(C)C)cn1`, the z-score is -0.0364 in assay [1]; -0.628 in assay [2]; -0.292 in [3]; -1.03 in [4]; -3.63 in [5]; -0.922 in assay [6]. Further, the z-score in assay [7] was -1.72 (inactive); in [8], -0.443; in assay [9], -0.294; in [10], 1.95 (inactive).

Take `CCOc1cc(C(O)C2C=CC3C(=O)N(c4ccccc4)C(=O)C3N2Nc2ccc(C#N)cc2)ccc1O` (stereo not given): the z-score in assay [1] was -0.403; in assay [2] it was -0.958; in assay [3], 0.264; in [4], -1.49; in [5], -1.01; in assay [6], -2.67. Besides, the z-score is -1.55 (inactive) in assay [7], 0.674 in assay [8], -0.443 in assay [9] and -0.883 (inactive) in [10].

As for `COCCOC(=O)N1C(=O)[C@@]2(c3cc(C#CC4=CCCCC4)ccc31)[C@H](c1ccc(O)cc1)N1[C@H](c3ccccc3)[C@H](c3ccccc3)OC(=O)[C@H]1[C@@H]2C(=O)N1CCN(c2ncccn2)CC1`, the z-score is -0.462 in assay [1]; -0.89 in assay [2]; 0.19 in [3]; 0.444 in [4]; 0.771 in [5]; 0.642 in assay [6]. Also, the z-score in [7] is 1.87 (inactive); in assay [8], 0.736; in [9] it was -0.587; in assay [10] it was 0.0994 (inactive).

In the case of `COC(=O)[C@@]1(Cc2ccc(OC)cc2)[C@H]2c3cc(C(=O)N(C)C)n(CCO)c3C[C@H]2CN1C(=O)c1ccccc1`, the z-score is -1.58 in [1]; 0.611 in assay [2]; -0.516 in assay [3]; -1.25 in assay [4]; -0.755 in assay [5]; -0.133 in assay [6]. Further, the z-score was -1.36 (inactive) in assay [7], -0.577 in assay [8], -0.327 in [9] and -0.0699 (inactive) in assay [10].

For the compound `COCCOC(=O)N1C(=O)[C@@]2(c3cc(C#CC4=CCCCC4)ccc31)[C@H](c1ccc(OCCO)cc1)N1[C@H](c3ccccc3)[C@H](c3ccccc3)OC(=O)[C@H]1[C@@H]2C(=O)N1CCN(c2ncccn2)CC1`, the z-score in [1] was -0.471; in assay [2] it was 1.18; in [3] it was 0.47; in [4], -0.759; in [5], -0.774; in [6], 0.955. The z-score in assay [7] is 1.46 (inactive); in [8], -0.333; in [9], -1.01; in assay [10], 0.468 (inactive).

Turning to `COc1ccc(C#Cc2ccc3c(c2)[C@]2(C(=O)N3)[C@H](c3ccc(O)cc3)N3[C@H](c4ccccc4)[C@H](c4ccccc4)OC(=O)[C@H]3[C@@H]2C(=O)O)cc1`, the z-score in assay [1] is -0.884; in assay [2], 0.943; in assay [3], 0.127; in assay [4], -2.24; in assay [5], -2.2; in assay [6], -3.68. In addition, the z-score in [7] was -0.742 (inactive); in assay [8], -0.28; in assay [9], -0.361; in assay [10], 0.344 (inactive).

On to `CCC(CC)C(O)C1C=CC2C(=O)N(c3ccccc3)C(=O)C2N1Nc1ccc(C(C)C)cc1` (stereo not given), for which the z-score in assay [1] is -0.0442; in assay [2] it was 0.667; in assay [3], 0.0413; in assay [4], -0.393; in [5], -0.842; in [6], -1.68. In addition, the z-score in assay [7] was 0.261 (inactive); in assay [8], -0.0785; in assay [9] it was 0.299; in assay [10] it was -1.32 (inactive).

In the case of `COC(=O)[C@@]1(Cc2ccc(OC)cc2)[C@H]2c3cc(C(=O)N(C)C)n(C[C@H](O)CO)c3C[C@H]2CN1C(=O)c1ccccc1`, the z-score in assay [1] was -0.93; in assay [2], -0.503; in [3], -0.285; in assay [4], -1.99; in [5], -1.79; in assay [6], 0.906. Further, the z-score is -0.871 (inactive) in assay [7], -0.847 in assay [8], -1.03 in [9] and -0.816 (inactive) in [10].
